Reference: PubChem BioAssay (Tox21)
Results filed as inconclusive are left out. Where a call stands in place of a potency, no number is given. Calls of active or inactive are those of the source. Calls follow the shape of the full dose curve.

Molecular target: Beta-2 adrenergic receptor (Homo sapiens) (UniProt P07550)
Test: Adrenergic beta2 receptor (ADRB2) small molecule agonists, cell-based qHTS assay (AID 1963593);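 also: CHO cells stably overexpressing human ADRB2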
Method in brief: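 CHO cells stably over-expressing ADRB2 were plated overnight at 37C, then dosed with compounds plus a stimulation mix containing 100uM IBMX and 25uM Ro-20-1724 for 0.5hr at room temperature. cAMP was measured by HTRF competition, 1hr.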

Sequence of Beta-2 adrenergic receptor (Homo sapiens) (P07550 whole entry, looked up): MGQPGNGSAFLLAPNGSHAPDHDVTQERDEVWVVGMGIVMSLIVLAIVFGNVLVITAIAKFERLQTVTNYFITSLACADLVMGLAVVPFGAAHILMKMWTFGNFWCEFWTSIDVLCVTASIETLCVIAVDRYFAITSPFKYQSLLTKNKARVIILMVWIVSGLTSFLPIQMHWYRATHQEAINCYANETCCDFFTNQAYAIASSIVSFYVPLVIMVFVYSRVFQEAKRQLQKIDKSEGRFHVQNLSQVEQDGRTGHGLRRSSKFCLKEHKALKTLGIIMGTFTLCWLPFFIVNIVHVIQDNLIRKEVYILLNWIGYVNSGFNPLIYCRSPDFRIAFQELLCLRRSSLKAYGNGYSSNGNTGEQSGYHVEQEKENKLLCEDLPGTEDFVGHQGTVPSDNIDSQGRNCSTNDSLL

CC(=O)c1ccc(O)cc1
Potency: inactive

OCCc1ccccc1
Potency: inactive

C=C(C)C1CC=C(C)CC1 (stereo not drawn)
Potency: inactive

O=[N+]([O-])c1cccc(Cl)c1
Potency: inactive

Clc1ccccn1
Potency: inactive

CCC(=O)O
Potency: inactive

Cc1ncc([N+](=O)[O-])n1C
Potency: inactive

Nc1nc2ncc(CNc3ccc(C(=O)N[C@@H](CCC(=O)O)C(=O)O)cc3)nc2c(=O)[nH]1
Potency: inactive

CC(=O)N[C@@H](CS)C(=O)O
Potency: inactive

COc1ccccc1O
Potency: inactive

Cc1cc(=O)[nH]c(C(C)C)n1
Potency: inactive

CCCCCCCCO
Potency: inactive

O=C1C(c2[nH]c3ccccc3c2O)=Nc2ccccc21
Potency: inactive

CCCC(O)C(CC)CO (stereo not drawn)
Potency: inactive

CCCCCCC(C)O (stereo not drawn)
Potency: inactive

O=CCCCC=O
Potency: inactive

CC(=O)C(C)C
Potency: inactive

Nc1ccccc1[N+](=O)[O-]
Potency: inactive

COC(C)COC(C)COC(C)CO (stereo not drawn)
Potency: inactive

C=CC(C)(CCC=C(C)C)OC(C)=O (stereo not drawn)
Potency: inactive

CC(=O)CC(=O)N(C)C
Potency: inactive

CCCCCCCCCCCCCO
Potency: inactive

COc1ccc([C@@H]2CC(=O)c3c(O)cc(O[C@@H]4O[C@H](CO[C@@H]5O[C@@H](C)[C@H](O)[C@@H](O)[C@H]5O)[C@@H](O)[C@H](O)[C@H]4O)cc3O2)cc1OC
Potency: inactive

C[Si](C)(C)N[Si](C)(C)C
Potency: inactive

COCCOCCOCCO
Potency: inactive

CN(C)CCCN
Potency: inactive

C1N2CN3CN1CN(C2)C3
Potency: inactive

CC(C)=CCO
Potency: inactive

O=C1CCc2ccccc2O1
Potency: inactive

Cc1cc(C2(c3cc(C)c(O)cc3C)OS(=O)(=O)c3ccccc32)c(C)cc1O
Potency: inactive

CCC(C)(O)CCCC(C)C (stereo not drawn)
Potency: inactive

NC(=O)N/N=C/c1ccc([N+](=O)[O-])o1
Potency: inactive

CCCCC(=O)O
Potency: inactive

C=CCOC(=O)C(=C)C
Potency: inactive

CC(=O)OC/C=C(\C)CCC=C(C)C
Potency: inactive

COC(=O)CCC(=O)OC
Potency: inactive

CC(=O)Nc1ccc(C(=O)O)cc1
Potency: inactive

Cc1cc(Cc2ccc(N)c(C)c2)ccc1N
Potency: inactive

CCCCC(CC)COC(=O)CCCCC(=O)OCC(CC)CCCC (stereo not drawn)
Potency: inactive

C=CC(=O)OCCC(=O)O
Potency: inactive

CCOCC(=O)O
Potency: inactive

CC(=O)CC/C=C(\C)CCC=C(C)C
Potency: inactive

CC(O)CC(C)(C)O (stereo not drawn)
Potency: inactive

O=C1CCCCCCCCCCC1
Potency: inactive

CCCCCCCCCCCCS
Potency: inactive

O=C(O)Cc1cccc2ccccc12
Potency: inactive

CCCCCCCC(=O)OCC(COC(=O)CCCCCCC)OC(=O)CCCCCCC
Potency: inactive

C=CC(C)(C)C
Potency: inactive

Cc1cccc(O)c1C
Potency: inactive

CC(=O)Oc1c(C)c(C)c2c(c1C)CC[C@@](C)(CCC[C@H](C)CCC[C@H](C)CCCC(C)C)O2
Potency: inactive

C=Cc1ccc(C)cc1
Potency: inactive

NC(N)=S
Potency: inactive

CCCCOC(=O)COc1ccc(Cl)cc1Cl
Potency: inactive

COCCCN
Potency: inactive

CCCN(CCC)C(=O)SCC
Potency: inactive

CCCCCCCCCC
Potency: inactive

CC(=O)Nc1ccc(CC(=O)O)cc1
Potency: inactive

CCCCNC(=O)NS(=O)(=O)c1ccc(C)cc1
Potency: inactive

CC(=O)OC(C)C
Potency: inactive

C=C[Si](OCCOC)(OCCOC)OCCOC
Potency: inactive

CCc1cccc(C)c1N
Potency: inactive

OC1CCCCC1
Potency: inactive

CCCCOCCOCCO
Potency: inactive

CCC(=O)OC/C=C/c1ccccc1
Potency: inactive

Cc1cccc2ccccc12
Potency: inactive

CC(C)=CCC/C(C)=C/C=O
Potency: inactive

Nc1ncnc2nc[nH]c12
Potency: inactive

O=C=NCCCCCCN=C=O
Potency: inactive

OC[C@H]1O[C@H](O[C@]2(CCl)O[C@H](CCl)[C@@H](O)[C@@H]2O)[C@H](O)[C@@H](O)[C@H]1Cl
Potency: inactive

CCCCCCCCCCCCCC(=O)OC(C)C
Potency: inactive

CC(C)OP(=O)(CP(=O)(OC(C)C)OC(C)C)OC(C)C
Potency: inactive

ClC1=C(Cl)C(Cl)(Cl)C(Cl)=C1Cl
Potency: inactive

CCCCC/C(C=O)=C\c1ccccc1
Potency: inactive

Cc1ccc(C)c(O)c1
Potency: inactive

C#CCN(C)Cc1ccccc1
Potency: inactive

CC(=O)OCCOC(C)=O
Potency: inactive

OB(O)O
Potency: inactive

CCCCC(CC)COC(=O)c1ccc(C(=O)OCC(CC)CCCC)cc1 (stereo not drawn)
Potency: inactive

CCCCC(CC)COC(=O)/C=C/c1ccc(OC)cc1 (stereo not drawn)
Potency: inactive

COC(=O)CC(=O)OC
Potency: inactive

CCCCCCCCCCCC(=O)OC
Potency: inactive

C/C=C1/CC2C=CC1C2 (stereo not drawn)
Potency: inactive

NC(=S)NNC(N)=S
Potency: inactive

C[Si](O[Si](C)(C)C)O[Si](C)(C)C
Potency: inactive

c1ccc2n[nH]nc2c1
Potency: inactive

COc1ccccc1[N+](=O)[O-]
Potency: inactive

Cc1cc(C)c(C)cc1C
Potency: inactive

Cc1ncc(CO)c(CO)c1O
Potency: inactive
